Source: PubChem (The Scripps Research Institute Molecular Screening Center)
In the library only some 3.4% were active in any assay of this set; here they are far more common.
TEAD-YAP inh: TEAD-YAP interaction inhibition; HEK-TIYL cells, TEAD-Gal4/YAP UAS-luciferase luminescence; 1.4% of 640,000 active; AID 1259422; inhibition, % at 9.12 µM; in the data active means inhibition above about 32%
GPR151 ag: activators of human GPR151. PathHunter beta-arrestin GPR151 cells, luminescence. activation, % at 11.2 µM. 1% of 650,000 active. AID 1508602; in the data active means activation above about 4.9%
MITF primary: human MITF inhibition, primary screen. AID 1259374. AlphaScreen MITF homodimerization, bead proximity signal. inhibition, % at 2.6 µM. 0.91% of 650,000 active; in the data active means inhibition above about 50%
Target sequence (O75030 whole entry, looked up): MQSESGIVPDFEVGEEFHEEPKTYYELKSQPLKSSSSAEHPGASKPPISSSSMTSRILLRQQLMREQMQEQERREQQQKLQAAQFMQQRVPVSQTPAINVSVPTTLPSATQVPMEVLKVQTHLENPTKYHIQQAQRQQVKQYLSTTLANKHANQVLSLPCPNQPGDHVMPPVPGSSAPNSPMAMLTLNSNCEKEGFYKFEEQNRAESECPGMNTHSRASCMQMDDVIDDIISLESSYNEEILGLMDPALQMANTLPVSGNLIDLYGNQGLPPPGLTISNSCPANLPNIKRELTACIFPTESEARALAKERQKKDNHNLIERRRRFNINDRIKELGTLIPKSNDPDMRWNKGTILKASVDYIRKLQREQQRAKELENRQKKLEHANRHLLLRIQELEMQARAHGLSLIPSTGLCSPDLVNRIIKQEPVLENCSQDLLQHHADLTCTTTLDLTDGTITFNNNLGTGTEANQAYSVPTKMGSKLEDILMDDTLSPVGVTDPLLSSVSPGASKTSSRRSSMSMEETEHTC
FBW7 act: activators of human E3 ligase FBW7. Q969H0. AlphaScreen FBW7–phospho-cyclin E peptide binding, activator screen. normalized activity (activation), % at 26.1 µM. 0.13% of 650,000 active. AID 1259310; in the data active means normalized activity above about 1.9%;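 further: purified mutant Fbw7 with reduced substrate affinity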
Large screens that a line does not name were inactive.

c1ccc(CCNc2ccc3ncc(-c4ccc5c(c4)OCO5)n3n2)nc1	TEAD-YAP inh 48.0
Cc1n[nH]c(C)c1CCC(=O)N/N=C\c1ccc(C(C)(C)C)cc1	none
Cc1cccc(N2CCN(C(=O)c3ccc(S(=O)(=O)Cc4ccccc4F)c([N+](=O)[O-])c3)CC2C)c1 (configuration not stated)	none
Oc1ccccc1/C=N\Nc1ccccn1	MITF primary 82
COc1ccccc1-c1cnc2ccc(NCc3cccs3)nn12	FBW7 act 1.9
O=C(CN1C(=O)C(=O)c2ccccc21)OCc1cccc(Br)c1	none
COC(=O)c1ccc(CN2CCN(Cc3cccc(C)n3)C(CCO)C2)cc1 (configuration not stated)	none
O=C(NC1CC1)c1ccc2nc(-c3ccco3)c(-c3ccco3)nc2c1	MITF primary 70.8
CCc1nn2cc(-c3ccc(F)cc3)nc2s1	TEAD-YAP inh 39.6
COc1ccc(-c2cc(C(=O)NCc3cccnc3)no2)cc1	none
COc1cccc2c1N[C@@H](c1ccc(C(=O)O)cc1)[C@H]1CC=C[C@@H]21	MITF primary 63.3
COc1cc(OC)nc(N2CCC(C(=O)NC3CCCCC3)CC2)n1	none
CCCN1C(=O)c2ccc(C(=O)Nc3ccc([N+](=O)[O-])cc3O)cc2C1=O	none
Cc1ccc(C(=O)c2cccc(N)c2)cc1C	TEAD-YAP inh 57
Oc1ccc(N=Cc2ccc[nH]2)cc1N=Cc1ccc[nH]1	MITF primary 87
COc1ccccc1CC(=O)N1CC[C@@H]2[C@H](CCCN2C(=O)c2cn3ccccc3n2)C1	none
N/C(=N\OC(=O)/C=C/c1ccccc1Cl)c1ccccn1	TEAD-YAP inh 74
N#CCSc1ccc2nnc(-c3ccccn3)n2n1	FBW7 act 3.8
O=C(Nc1c2c(nn1-c1ccc(F)cc1)CSC2)c1ccc(Br)o1	none
Cc1ccc(NC(=O)/C(=C/c2cccc([N+](=O)[O-])c2)NC(=O)c2ccccc2F)cc1	none
COc1cccc2c1NC(c1ccc(C(=O)O)cc1)C1CC=CC21 (configuration not stated)	MITF primary 71.3
Cc1cccc(Nc2nc(-c3ccc(O)c(O)c3)cs2)c1	none
COc1ccc(-c2csc(Nc3cccc(O)c3)n2)cc1	TEAD-YAP inh 41.1
COc1ccccc1NC(=O)c1nnn(CC(=O)Nc2ccc(C)cc2C)c1N	none
Cc1sc2nc(C(C)C)n3c(=O)n(CC(=O)NCc4ccco4)nc3c2c1C	none
O=C(O)c1cc(S(=O)(=O)Nc2ccc3c(c2)OCCO3)c(Cl)cc1Cl	TEAD-YAP inh 35.7
CCCc1c(C)c2cc(Cl)c(OCc3ccc(F)cc3)cc2oc1=O	none
CN(C)c1ccc(NC2=C([N+](=O)[O-])C(=O)c3ccccc32)cc1	MITF primary 86
Cc1cnc(CNc2cc(-c3cncc(-c4ccccc4)c3)nc(C)n2)cn1	TEAD-YAP inh 46
O=C1NN(c2ccccc2)C(=O)/C1=C/c1ccc([N+](=O)[O-])o1	MITF primary 79
CCOc1cc(/C=C(/C#N)C(=O)NCc2ccccc2)ccc1OC	none
O=C(/C=C/c1ccco1)N1CCCc2ccccc21	none
O=C1C(=C2SCCS2)CC/C1=C\c1ccco1	MITF primary 91
COC(=O)c1cccc(NC(=O)COc2ccccc2Br)c1	TEAD-YAP inh 43
OCCNc1nc(Nc2cnccn2)nc2c1ncn2-c1ccsc1	none
CCn1c(=NC(=O)c2ccco2)sc2cccc(F)c21	none
O=C(N/N=C/c1ccc(O)cc1)c1cccc(O)c1	none
COC(=O)C(C)NC(=O)C(Cc1c[nH]c2ccccc12)NC(C)=O (configuration not stated)	none
C(=N\Nc1nncc2ccccc12)/c1ccc2c(c1)OCCO2	TEAD-YAP inh 98
CC1=C(C(=O)OC2CCCC2C)C(c2ccc(C)cc2)NC(=O)N1 (configuration not stated)	none
CCNc1ccc(S(=O)(=O)C(F)(F)C(F)C(F)(F)F)cc1[N+](=O)[O-] (configuration not stated)	none
O=C(Cc1ccccc1)N/N=C/c1ccc(O)c2ncccc12	MITF primary 98
CSc1ccc(CN2CCC(N3CCCCC3)CC2)cc1	none
Cc1csc2n1c(C(=O)c1ccccc1)c(C)[n+]2-c1ccc(Br)cc1	none
CCCNc1cc(C)nc(-c2ccccc2)n1	none
O=C(COc1ccccc1[N+](=O)[O-])NC(=S)Nc1ccccc1N1CCOCC1	none
OCc1ccc(CN2CCOc3ccc(CN4CCCC4)cc3C2)o1	none
C=CCn1cc(CN2CCC3(CC2)NC(=O)c2ccccc2O3)c(C)n1	none
CCc1c(C)nc(SCC(=O)NC(C)(C)C)[nH]c1=O	none
Cc1ccc[n+](C(C)C(=O)c2ccc(-c3ccccc3)cc2)c1 (configuration not stated)	TEAD-YAP inh 66
COC(=O)c1cc2sccc2n1CC(=O)Cc1ccc(OC)cc1OC	TEAD-YAP inh 50
CCOCc1cc(CN2CCCCC2)c(O)c2ncccc12	MITF primary 103
Cc1ccc(Oc2nc3ccccn3c(=O)c2/C=C(\C#N)C(=O)N2CCOCC2)c(C)c1	TEAD-YAP inh 34.3
Cc1cc(C)cc(NC(=O)Nc2nnc(N3CCCCC3)s2)c1	none
c1ccc(-n2cnc3c(NCc4nc5ccccc5[nH]4)nc(Nc4cccnc4)nc32)cc1	TEAD-YAP inh 72.6
CC1=C(C#N)C(c2cc([N+](=O)[O-])ccc2OC(F)F)C(C#N)=C(C)N1	TEAD-YAP inh 42
COc1cc(OC)c(S(=O)(=O)Nc2ccc3c(c2)OCCO3)cc1NC(C)=O	TEAD-YAP inh 34.6
OCCNc1nc(N2CCN(c3ccccn3)CC2)nc2c1ncn2-c1ccccc1	TEAD-YAP inh 42
N#Cc1c(NC(=O)Cc2ccccc2)sc2c1CCC2	none
CCOC(=O)Cn1cc(/C=C2/C(=O)NC(=S)N(Cc3ccco3)C2=O)c2ccccc21	MITF primary 64
O=C1c2cccc3cc([N+](=O)[O-])cc(c23)C(=O)N1c1ccc(O)cc1	none
NCCOc1ccc(C(=O)Nc2ccc3[nH]ncc3c2)cn1	TEAD-YAP inh 54
CC(NC(=O)c1cc(-c2cccc(O)c2)on1)c1ccccc1 (configuration not stated)	none
COc1cccc(C2C(C#N)=C(N)Oc3cc4ccccc4cc32)c1 (configuration not stated)	TEAD-YAP inh 42.5
